In publication PMC7862700, “An all-to-all approach to the identification of sequence-specific readers for epigenetic DNA modifications on cytosine” one finds binding signal data, which are given here for one sequence.

Common to all, as to assay: DAPPL (digital affinity profiling via proximity ligation, sequencing); 10 mM Tris-HCl pH 7.5, 50 mM NaCl, 1 mM DTT, 4% glycerol, room temperature, 30 min; GST-TFs on glutathione beads, 16-mer random dsDNA library, 0.1% formaldehyde crosslink after washing; high values mean tight binding
One assay has as its target T1, FLI1 (Homo sapiens, UniProt Q01543 1-452).
T1 sequence: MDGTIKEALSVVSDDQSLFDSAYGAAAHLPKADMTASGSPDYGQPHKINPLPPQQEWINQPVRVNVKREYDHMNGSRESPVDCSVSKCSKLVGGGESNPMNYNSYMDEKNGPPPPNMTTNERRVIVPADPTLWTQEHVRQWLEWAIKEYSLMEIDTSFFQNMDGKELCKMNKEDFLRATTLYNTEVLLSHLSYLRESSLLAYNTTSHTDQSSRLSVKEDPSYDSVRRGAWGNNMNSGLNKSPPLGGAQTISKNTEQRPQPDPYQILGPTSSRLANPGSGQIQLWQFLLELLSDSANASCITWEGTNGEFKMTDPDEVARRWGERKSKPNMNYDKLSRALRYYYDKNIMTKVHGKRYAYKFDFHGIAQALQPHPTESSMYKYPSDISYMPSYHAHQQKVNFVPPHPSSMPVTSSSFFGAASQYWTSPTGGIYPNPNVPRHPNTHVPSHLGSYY
The conditions noted are these: protein: recombinant; tags: N-terminal GST; dsDNA, one strand shown. Summed up: (§1)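 Pools were built from human transcription factors expressed in yeast as GST fusions, captured on glutathione beads and DNA-barcoded, along with a tag-only sample. Incubation with 200 nmole of a 16-mer random double-stranded DNA library lasted 30 min at room temperature in Tris/NaCl/DTT/glycerol buffer, and was followed by washing, 0.1% formaldehyde crosslinking, proximity ligation, PCR amplification and Illumina NextSeq500 sequencing. Binding signal is the quotient of each hexamer's read frequency for a factor and its frequency for the tag-only sample.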

The target in a further assay is T2, ELK1 (Homo sapiens, UniProt P19419 1-428).
T2 sequence: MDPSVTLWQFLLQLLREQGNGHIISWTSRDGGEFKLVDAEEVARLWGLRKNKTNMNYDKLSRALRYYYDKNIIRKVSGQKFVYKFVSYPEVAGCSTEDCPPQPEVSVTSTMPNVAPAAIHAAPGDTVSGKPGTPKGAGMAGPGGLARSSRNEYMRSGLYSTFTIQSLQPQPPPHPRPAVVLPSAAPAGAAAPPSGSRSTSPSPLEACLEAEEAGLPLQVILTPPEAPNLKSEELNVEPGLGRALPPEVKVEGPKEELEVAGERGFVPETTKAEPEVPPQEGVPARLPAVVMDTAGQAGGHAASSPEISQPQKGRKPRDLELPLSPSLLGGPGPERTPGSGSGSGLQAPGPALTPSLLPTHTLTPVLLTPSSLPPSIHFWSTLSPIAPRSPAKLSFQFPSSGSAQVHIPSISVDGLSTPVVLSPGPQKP
To be noted: protein: recombinant; tags: N-terminal GST; dsDNA, one strand shown. Summed up: as §1

In another assay the target is T3, GABPA (Homo sapiens, UniProt Q06546 1-454).
T3 sequence: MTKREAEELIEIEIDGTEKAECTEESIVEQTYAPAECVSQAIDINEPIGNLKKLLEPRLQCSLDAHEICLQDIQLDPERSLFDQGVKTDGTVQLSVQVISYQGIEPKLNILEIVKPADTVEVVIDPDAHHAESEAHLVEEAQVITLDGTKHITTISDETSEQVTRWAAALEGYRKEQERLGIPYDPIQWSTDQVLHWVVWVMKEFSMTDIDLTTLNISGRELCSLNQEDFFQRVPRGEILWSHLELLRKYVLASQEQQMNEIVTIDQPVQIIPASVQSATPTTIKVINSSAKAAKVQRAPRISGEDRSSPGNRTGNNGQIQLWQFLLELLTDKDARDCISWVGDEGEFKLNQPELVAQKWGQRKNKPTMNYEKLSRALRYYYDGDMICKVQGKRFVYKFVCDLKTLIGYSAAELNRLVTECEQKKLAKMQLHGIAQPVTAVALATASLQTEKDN
The conditions noted are these: protein: recombinant; tags: N-terminal GST; dsDNA, one strand shown. Summed up: as §1

For a further assay, the target named is T4, ERG (Homo sapiens, UniProt P11308 1-479).
T4 sequence: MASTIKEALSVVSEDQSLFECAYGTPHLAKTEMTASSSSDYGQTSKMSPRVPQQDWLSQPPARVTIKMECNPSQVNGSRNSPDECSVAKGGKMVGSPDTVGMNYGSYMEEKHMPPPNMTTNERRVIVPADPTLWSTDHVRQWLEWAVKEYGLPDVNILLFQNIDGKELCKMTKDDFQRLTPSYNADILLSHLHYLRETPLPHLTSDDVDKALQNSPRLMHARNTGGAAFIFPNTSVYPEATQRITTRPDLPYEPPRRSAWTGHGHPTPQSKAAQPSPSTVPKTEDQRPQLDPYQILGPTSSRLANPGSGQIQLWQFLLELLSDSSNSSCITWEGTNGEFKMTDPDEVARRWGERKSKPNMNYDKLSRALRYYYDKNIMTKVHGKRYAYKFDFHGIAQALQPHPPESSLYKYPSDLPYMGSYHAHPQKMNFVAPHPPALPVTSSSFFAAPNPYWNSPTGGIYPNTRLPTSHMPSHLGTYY
To be noted: protein: recombinant; tags: N-terminal GST; dsDNA, one strand shown. The procedure, abridged:
as §1

The target of another assay is ELF1 (Homo sapiens, UniProt P32519 1-619). To be noted: protein: recombinant; tags: N-terminal GST; dsDNA, one strand shown. The procedure, abridged:
as §1

For the next assay, the target named is T5, EHF (Homo sapiens, UniProt Q9NZC4 1-300).
T5 sequence: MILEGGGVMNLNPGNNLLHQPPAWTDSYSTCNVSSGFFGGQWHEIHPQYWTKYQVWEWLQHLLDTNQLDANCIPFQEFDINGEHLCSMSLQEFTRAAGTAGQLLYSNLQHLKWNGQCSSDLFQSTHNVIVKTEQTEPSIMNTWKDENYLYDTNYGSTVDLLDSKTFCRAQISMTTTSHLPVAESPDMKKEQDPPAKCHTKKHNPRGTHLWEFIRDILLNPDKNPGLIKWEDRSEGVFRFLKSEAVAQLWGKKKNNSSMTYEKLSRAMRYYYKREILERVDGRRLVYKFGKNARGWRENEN
The conditions noted are these: protein: recombinant; tags: N-terminal GST; dsDNA, one strand shown. The procedure, abridged:
as §1

The next assay has as its target SPI1 (Homo sapiens, UniProt P17947 1-270). To be noted: protein: recombinant; tags: N-terminal GST; dsDNA, one strand shown. Summed up: as §1
The next assay deals with SPIB (Homo sapiens, UniProt Q01892 1-262). The conditions noted are these: protein: recombinant; tags: N-terminal GST; dsDNA, one strand shown. Summed up: as §1
The target in the next assay is T6, ELK3 (Homo sapiens, UniProt P41970 1-407).
T6 sequence: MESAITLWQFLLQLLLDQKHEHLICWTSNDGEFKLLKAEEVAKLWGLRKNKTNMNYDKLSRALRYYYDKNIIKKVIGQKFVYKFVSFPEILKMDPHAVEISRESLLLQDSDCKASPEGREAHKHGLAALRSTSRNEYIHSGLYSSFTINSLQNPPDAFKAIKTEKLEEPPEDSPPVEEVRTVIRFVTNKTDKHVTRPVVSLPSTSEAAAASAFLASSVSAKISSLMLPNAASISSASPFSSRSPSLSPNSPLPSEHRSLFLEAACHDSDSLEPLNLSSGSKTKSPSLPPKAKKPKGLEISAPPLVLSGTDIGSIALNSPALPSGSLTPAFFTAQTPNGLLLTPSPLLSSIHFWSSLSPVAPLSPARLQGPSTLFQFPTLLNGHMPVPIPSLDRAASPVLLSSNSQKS
The conditions noted are these: protein: recombinant; tags: N-terminal GST; dsDNA, one strand shown. The procedure, abridged: as §1

For the next assay, the target named is T7, FEV (Homo sapiens, UniProt Q99581 1-238).
T7 sequence: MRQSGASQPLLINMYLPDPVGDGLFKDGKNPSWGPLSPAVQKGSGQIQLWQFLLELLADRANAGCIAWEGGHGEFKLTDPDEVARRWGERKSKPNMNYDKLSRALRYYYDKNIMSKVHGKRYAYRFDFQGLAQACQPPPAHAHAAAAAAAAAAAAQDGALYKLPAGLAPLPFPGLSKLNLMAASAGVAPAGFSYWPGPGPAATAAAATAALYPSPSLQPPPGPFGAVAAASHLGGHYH
To be noted: protein: recombinant; tags: N-terminal GST; dsDNA, one strand shown. Summed up:
as §1

Another assay deals with ETV5 (Homo sapiens, UniProt P41161 1-510). The conditions noted are these: protein: recombinant; tags: N-terminal GST; dsDNA, one strand shown. Summed up: as §1
A further assay deals with HSF1 (Homo sapiens, UniProt Q00613 1-529). The conditions noted are these: protein: recombinant; tags: N-terminal GST; chain copies: 3; dsDNA, one strand shown. The procedure, abridged: as §1
Another assay addresses T8, SPIC (Homo sapiens, UniProt Q8N5J4 1-248).
T8 sequence: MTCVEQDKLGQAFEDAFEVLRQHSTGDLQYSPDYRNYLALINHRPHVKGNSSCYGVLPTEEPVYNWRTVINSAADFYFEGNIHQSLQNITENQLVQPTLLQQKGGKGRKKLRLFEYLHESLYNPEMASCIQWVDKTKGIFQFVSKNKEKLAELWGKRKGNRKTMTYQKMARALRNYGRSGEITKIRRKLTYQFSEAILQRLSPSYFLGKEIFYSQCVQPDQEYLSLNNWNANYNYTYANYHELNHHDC
To be noted: protein: recombinant; tags: N-terminal GST; dsDNA, one strand shown. Summed up:
as §1

In a further assay the target is ELF4 (Homo sapiens, UniProt Q99607 1-663). To be noted: protein: recombinant; tags: N-terminal GST; dsDNA, one strand shown. The procedure, abridged: as §1
Another assay addresses T9, ELK4 (Homo sapiens, UniProt P28324-2 1-405).
T9 sequence: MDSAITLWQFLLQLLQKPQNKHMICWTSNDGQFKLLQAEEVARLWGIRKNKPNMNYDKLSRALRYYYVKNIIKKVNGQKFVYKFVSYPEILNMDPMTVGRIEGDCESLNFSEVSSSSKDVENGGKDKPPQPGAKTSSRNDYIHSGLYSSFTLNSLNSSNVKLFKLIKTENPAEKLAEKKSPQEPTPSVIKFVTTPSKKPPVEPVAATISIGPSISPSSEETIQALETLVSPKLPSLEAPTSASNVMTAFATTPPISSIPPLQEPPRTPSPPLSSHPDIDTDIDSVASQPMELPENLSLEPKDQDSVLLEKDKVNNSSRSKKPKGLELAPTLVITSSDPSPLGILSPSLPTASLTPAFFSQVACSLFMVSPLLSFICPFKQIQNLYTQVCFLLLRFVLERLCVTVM
To be noted: protein: recombinant; tags: N-terminal GST; dsDNA, one strand shown. Summed up:
as §1

Another assay concerns the target T10, ETV2 (Homo sapiens, UniProt O00321 1-342).
T10 sequence: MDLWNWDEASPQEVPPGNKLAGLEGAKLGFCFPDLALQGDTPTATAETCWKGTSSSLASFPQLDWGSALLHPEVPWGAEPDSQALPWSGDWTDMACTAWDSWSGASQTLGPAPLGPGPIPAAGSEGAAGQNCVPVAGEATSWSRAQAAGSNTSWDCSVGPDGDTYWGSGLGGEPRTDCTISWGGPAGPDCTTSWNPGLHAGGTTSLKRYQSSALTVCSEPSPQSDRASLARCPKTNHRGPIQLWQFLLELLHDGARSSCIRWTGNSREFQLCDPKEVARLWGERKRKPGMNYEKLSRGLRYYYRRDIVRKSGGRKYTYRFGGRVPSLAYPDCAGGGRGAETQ
The conditions noted are these: protein: recombinant; tags: N-terminal GST; dsDNA, one strand shown. The procedure, abridged:
as §1

For another assay, the target named is T11, ELF3 (Homo sapiens, UniProt P78545 1-371).
T11 sequence: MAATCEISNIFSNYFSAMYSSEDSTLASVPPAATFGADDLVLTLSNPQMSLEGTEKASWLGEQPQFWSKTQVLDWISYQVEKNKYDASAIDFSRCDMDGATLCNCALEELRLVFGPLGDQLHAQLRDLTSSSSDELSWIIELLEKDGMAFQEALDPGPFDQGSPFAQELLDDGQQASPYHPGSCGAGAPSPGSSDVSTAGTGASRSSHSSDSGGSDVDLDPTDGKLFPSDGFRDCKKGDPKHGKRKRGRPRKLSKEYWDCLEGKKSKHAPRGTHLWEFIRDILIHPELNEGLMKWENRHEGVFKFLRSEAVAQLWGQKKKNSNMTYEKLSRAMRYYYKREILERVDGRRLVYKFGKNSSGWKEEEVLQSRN
The conditions noted are these: protein: recombinant; tags: N-terminal GST; dsDNA, one strand shown. Summed up: as §1

The target of the next assay is CRX (Homo sapiens, UniProt O43186 1-299). To be noted: protein: recombinant; tags: N-terminal GST; dsDNA, one strand shown. Summed up: as §1
For another assay, the target named is ETV1 (Homo sapiens, UniProt P50549 1-477). To be noted: protein: recombinant; tags: N-terminal GST; dsDNA, one strand shown. Summed up:
as §1

Chain of ELF1 (P32519 whole entry): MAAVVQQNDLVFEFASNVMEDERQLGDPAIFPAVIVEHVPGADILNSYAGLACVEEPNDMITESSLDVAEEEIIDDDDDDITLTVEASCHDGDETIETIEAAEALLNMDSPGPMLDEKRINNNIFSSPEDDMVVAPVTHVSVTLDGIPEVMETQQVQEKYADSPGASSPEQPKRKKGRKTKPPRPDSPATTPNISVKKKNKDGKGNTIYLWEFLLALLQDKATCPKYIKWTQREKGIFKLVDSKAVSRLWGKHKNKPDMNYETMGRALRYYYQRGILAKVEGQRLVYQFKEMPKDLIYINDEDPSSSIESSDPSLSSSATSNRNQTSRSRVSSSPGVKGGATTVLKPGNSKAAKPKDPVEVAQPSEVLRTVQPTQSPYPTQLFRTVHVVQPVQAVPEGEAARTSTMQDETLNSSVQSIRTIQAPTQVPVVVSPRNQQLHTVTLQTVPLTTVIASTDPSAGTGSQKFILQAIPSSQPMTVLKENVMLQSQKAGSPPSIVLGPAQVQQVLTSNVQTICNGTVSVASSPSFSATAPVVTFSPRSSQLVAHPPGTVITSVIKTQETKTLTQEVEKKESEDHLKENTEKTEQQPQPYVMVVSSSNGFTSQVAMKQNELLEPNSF
Chain of ELF4 (Q99607 whole entry): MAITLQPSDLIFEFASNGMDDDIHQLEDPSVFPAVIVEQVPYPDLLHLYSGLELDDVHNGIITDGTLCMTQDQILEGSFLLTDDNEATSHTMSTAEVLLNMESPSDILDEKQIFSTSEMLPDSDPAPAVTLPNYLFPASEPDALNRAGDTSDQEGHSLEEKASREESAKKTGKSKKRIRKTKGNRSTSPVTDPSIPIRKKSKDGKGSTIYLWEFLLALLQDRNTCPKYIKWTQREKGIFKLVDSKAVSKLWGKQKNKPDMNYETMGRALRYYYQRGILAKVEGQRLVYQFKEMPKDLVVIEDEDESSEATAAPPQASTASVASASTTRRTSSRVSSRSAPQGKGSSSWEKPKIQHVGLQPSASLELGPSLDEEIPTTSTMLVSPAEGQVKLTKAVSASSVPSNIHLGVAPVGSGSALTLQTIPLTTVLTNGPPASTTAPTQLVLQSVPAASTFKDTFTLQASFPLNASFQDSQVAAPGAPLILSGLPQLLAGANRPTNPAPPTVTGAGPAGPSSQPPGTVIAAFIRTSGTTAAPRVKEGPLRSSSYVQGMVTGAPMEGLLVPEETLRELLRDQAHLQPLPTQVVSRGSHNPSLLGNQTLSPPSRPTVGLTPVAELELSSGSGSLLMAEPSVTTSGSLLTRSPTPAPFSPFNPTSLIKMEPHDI
Chain of HSF1 (Q00613 whole entry): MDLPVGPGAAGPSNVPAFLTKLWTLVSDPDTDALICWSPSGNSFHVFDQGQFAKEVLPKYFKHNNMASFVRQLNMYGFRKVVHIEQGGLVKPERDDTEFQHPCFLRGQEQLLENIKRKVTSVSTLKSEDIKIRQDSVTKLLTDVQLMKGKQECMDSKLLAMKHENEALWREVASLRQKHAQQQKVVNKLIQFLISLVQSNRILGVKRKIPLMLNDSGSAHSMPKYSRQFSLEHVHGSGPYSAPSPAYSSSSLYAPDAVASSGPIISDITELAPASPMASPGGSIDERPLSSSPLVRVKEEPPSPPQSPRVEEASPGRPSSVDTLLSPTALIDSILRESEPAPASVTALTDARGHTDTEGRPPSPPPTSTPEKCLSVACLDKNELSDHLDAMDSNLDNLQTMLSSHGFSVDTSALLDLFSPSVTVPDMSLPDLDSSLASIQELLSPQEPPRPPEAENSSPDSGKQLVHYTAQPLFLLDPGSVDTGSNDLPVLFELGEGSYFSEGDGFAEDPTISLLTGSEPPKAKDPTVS
Chain of CRX (O43186 whole entry): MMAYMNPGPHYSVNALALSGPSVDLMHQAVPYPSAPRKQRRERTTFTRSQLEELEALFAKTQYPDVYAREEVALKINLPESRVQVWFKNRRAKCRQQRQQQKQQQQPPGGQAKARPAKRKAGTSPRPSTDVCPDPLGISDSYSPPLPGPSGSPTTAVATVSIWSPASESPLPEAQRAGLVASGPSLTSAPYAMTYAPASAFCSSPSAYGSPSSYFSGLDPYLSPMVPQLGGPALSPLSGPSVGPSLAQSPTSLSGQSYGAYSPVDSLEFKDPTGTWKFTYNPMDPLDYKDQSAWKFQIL
Chain of ETV5 (P41161 whole entry): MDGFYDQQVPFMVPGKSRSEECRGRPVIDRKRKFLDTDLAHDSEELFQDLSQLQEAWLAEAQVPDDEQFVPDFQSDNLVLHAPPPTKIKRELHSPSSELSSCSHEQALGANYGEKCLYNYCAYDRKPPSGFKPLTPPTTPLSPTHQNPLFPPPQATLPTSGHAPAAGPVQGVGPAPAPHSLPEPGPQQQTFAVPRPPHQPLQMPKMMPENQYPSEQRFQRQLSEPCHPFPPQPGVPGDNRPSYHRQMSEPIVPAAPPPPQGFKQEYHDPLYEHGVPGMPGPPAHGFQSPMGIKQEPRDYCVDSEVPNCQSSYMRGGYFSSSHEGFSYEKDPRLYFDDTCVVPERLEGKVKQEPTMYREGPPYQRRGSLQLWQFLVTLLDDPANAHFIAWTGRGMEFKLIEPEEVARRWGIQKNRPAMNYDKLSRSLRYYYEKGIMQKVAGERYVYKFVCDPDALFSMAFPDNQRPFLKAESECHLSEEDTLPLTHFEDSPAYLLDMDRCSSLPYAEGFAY
Chain of ETV1 (P50549 whole entry): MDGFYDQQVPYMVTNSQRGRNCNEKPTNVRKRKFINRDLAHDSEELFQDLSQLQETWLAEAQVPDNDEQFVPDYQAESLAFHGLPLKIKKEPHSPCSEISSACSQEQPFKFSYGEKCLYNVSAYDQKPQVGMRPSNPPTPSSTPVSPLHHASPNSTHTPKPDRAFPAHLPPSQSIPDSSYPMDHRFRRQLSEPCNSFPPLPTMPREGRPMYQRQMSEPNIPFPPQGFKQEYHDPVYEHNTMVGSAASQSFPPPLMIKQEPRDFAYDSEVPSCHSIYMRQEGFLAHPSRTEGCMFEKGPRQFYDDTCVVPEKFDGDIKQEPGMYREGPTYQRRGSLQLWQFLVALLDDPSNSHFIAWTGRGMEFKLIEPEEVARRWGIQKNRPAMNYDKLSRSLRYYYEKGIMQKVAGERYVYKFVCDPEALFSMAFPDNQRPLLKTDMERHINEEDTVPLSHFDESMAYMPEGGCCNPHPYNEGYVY
Chain of SPIB (Q01892 whole entry): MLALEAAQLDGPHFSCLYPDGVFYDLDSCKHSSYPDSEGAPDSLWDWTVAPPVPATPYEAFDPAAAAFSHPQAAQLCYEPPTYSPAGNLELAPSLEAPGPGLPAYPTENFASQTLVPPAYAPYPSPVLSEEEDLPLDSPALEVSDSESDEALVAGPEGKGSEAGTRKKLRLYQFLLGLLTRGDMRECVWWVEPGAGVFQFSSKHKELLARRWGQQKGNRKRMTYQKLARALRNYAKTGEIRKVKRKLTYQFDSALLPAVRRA

For CCATTA, the binding signal was 1.08 fold enrichment (6-mer frequency, TF over GST control) with FLI1; 1.05 fold enrichment (6-mer frequency, TF over GST control) with ELK1; 1.11 fold enrichment (6-mer frequency, TF over GST control) with GABPA; 1.1 fold enrichment (6-mer frequency, TF over GST control) in the assay with ERG; 1.14 fold enrichment (6-mer frequency, TF over GST control) in the assay with ELF1; 1.06 fold enrichment (6-mer frequency, TF over GST control) in the assay with EHF. In addition, the binding signal is 1.17 fold enrichment (6-mer frequency, TF over GST control) with SPI1; 1.23 fold enrichment (6-mer frequency, TF over GST control) in the assay with SPIB; 1.09 fold enrichment (6-mer frequency, TF over GST control) in the assay with ELK3; 1.07 fold enrichment (6-mer frequency, TF over GST control) with FEV; 1.06 fold enrichment (6-mer frequency, TF over GST control) with ETV5; 1.11 fold enrichment (6-mer frequency, TF over GST control) with HSF1. For the same sequence, the binding signal with SPIC is 1.16 fold enrichment (6-mer frequency, TF over GST control); with ELF4 it was 1.12 fold enrichment (6-mer frequency, TF over GST control); in the assay with ELK4, 1.24 fold enrichment (6-mer frequency, TF over GST control); in the assay with ETV2, 1.15 fold enrichment (6-mer frequency, TF over GST control); with ELF3, 1.21 fold enrichment (6-mer frequency, TF over GST control); with CRX, 1.32 fold enrichment (6-mer frequency, TF over GST control). Also, in the assay with ETV1, the binding signal was 1.16 fold enrichment (6-mer frequency, TF over GST control).
